Source: PubChem BioAssay
IMPase inh – membrane-permeable compound that blocks inositol monophosphatase; CHO-M1 cells, IP1 accumulation, HTRF TR-FRET ratio; inhibition (IP1 accumulation), % at 46.1 µM; 120,000 tested, under 10 active; active = well fitted curve in the direction sought with a large enough effect in the signal ratio, not every such curve was filed as active; inconclusive = small, poorly fitted or top-dose-only effect, or a change in a side signal; inactive = no such curve, though single readings can be large or run the other way; the % refers to the signal ratio;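 also: cells stimulated with carbachol in lithium chloride buffer; plate controls were DMSO basal wells for no effect and reference inhibitor wells for full effect; higher means more IMPase inhibition seen as more IP1 and lower FRET ratio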
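Cellular IMPase inhibition is scored as a rise in cytosolic IP1, detected by competitive TR-FRET between d2-labelled IP1 and a europium anti-IP1 antibody. M1-expressing CHO cells were stimulated with carbachol for 30 min at 37C, with lithium (50 mM LiCl) present in the buffer.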
PNC assembly inh – inhibitors of perinucleolar compartment assembly | PC3M PTB-GFP, PNC prevalence imaging, 16 h; active compounds read low | activity change (PNC), negative = inhibition, % at 10 µM | hit rate 3.1% among 140,000 | AID 2417;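 active = readout at or below -70, meaning at least 70% loss of cells showing the perinucleolar compartment, a nuclear body marking cancer cells; inconclusive = readout between -30 and a set limit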;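 also: plate controls were DMSO wells for no effect and camptothecin positive control wells for full effect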
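Read-out is percentage of cells bearing a perinucleolar compartment, from automated 20x imaging of fixed, Hoechst-stained PC3M PTB-GFP cells. Cells were seeded 4 h, then exposed 16 h to compound (23 nl of library stock) in duplicate plates.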
HPGD block – blocks human HPGD enzyme activity; purified HPGD, NADH fluorescence kinetic, PGE2 substrate; Potency, µM, inactives show at the top dose activity change, negative = inhibition, hits mostly inhibitors; hit rate 4.3% among 150,000; AID 894; also: potency is read from the fitted curve at half-maximal effect
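NADH formation kinetics: reaction with 30 uM PGE2 and 1 mM NAD+ (final), 20 nM enzyme, Tris-HCl pH 8 with Tween 20, after 15 min compound preincubation at room temperature. Fluorescence change, last versus first of five reads.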
ALDH1A1 block – blocks purified human ALDH1A1 activity; Purified ALDH1A1, NADH fluorescence, propionaldehyde substrate; Potency, µM (titrated, usually from 75.3 µM), for inactives: at the top dose activity, negative = inhibition, most hits filed as inhibitors; hit rate 7.3% among 220,000; AID 1030;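 also: potency is read from the fitted curve at half-maximal effect; plate controls were no enzyme wells and a reference inhibitor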
IMPase Li cell – membrane-permeable IMPase blocker, potentiated with lithium; CHO-M1 cells, IP1 TR-FRET (IP-One), carbachol + lithium; Potency, µM (titrated, usually from 59.4 µM), without a hit: at the top dose activity, negative = IMPase inhibition, hits mostly inhibitors; hit rate 0.35% among 210,000; active = well fitted curve in the direction sought with a large enough effect; inconclusive = small, poorly fitted or top-dose-only effect, or another doubt; inactive = no such curve, though single readings can be large; an effect the other way counts as inactive or inconclusive;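 also: IP1 builds up when IMPase is blocked and the TR-FRET signal falls; potency is read from the fitted curve at half-maximal effect; plate controls were basal vehicle for no effect and high inhibitor control for full effect; nearly all actives have a fitted effect of over 50% in size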
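Concentration–response in CHO-M1 cells, lithium-potentiated; 30 min at 37C. IP1 detected by competitive TR-FRET after 10 min lysis at RT. Hill-fitted AC50.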
ALOX12 inhib – blocks human 12-lipoxygenase activity. P18054. purified 12-hLO, xylenol orange hydroperoxide absorbance. Potency, µM (doses to about 57.1 µM), for the others: top-dose activity change, negative = inhibition, actives largely listed as inhibitors. hit rate 0.12% among 150,000. AID 1452; active = well fitted curve in the direction sought with a large enough effect; inconclusive = small, poorly fitted or top-dose-only effect, or another doubt; inactive = no such curve, though single readings can be large; an effect the other way counts as inactive or inconclusive; also: potency is read from the fitted curve at half-maximal effect; nearly all actives have a fitted effect of over 55% in size
Target sequence (P18054 whole entry, looked up): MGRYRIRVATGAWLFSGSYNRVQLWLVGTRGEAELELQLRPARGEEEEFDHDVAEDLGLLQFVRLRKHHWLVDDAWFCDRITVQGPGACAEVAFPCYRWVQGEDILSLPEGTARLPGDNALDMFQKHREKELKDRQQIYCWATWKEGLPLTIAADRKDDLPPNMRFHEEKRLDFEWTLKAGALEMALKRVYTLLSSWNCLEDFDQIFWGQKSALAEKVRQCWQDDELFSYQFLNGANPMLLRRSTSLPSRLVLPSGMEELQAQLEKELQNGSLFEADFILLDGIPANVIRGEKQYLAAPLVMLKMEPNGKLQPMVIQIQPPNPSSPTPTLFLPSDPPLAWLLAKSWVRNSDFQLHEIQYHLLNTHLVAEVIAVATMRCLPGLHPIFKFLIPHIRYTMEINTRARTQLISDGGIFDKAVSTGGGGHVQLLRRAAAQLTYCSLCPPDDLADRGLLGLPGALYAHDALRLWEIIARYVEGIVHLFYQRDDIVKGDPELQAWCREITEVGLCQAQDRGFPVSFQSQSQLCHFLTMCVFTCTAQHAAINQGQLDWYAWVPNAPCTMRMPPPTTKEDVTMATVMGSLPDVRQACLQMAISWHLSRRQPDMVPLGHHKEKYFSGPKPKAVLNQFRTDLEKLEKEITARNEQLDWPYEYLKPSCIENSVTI
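Purified human 12hLO (150 nM), preincubated 15 min with compound, then 40 uM arachidonic acid for 30 min, room temperature, Hepes pH 7.0 with 0.01% Triton X-100. Hydroperoxide detected by ferrous iron/xylenol orange; 573/405 nm absorbance ratio gives reaction progress.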
* marks the source's active call; other numbers are inactive results; ? = inconclusive; . = no result shown; [ ] = another dose, or the depositor's remark. A selection: hits, their analogues and other compounds. The true share with any hit is near 11%. Unless noted, calls follow the shape of the dose curve; as a rule, active = well fitted inhibition curve with a large enough effect (not every such curve was filed as active); inconclusive = small, poorly fitted or top-dose-only effect, or another doubt; inactive = no such curve, though single readings can be large or run the other way. Unless noted, % is scaled to controls: 0 for no effect and ±100 for the full control effect.

SMILES	IMPase inh	PNC assembly inh	HPGD block	ALDH1A1 block	IMPase Li cell	ALOX12 inhib
COc1ccc(NS(=O)(=O)c2ccc3c(c2)NC(=O)CO3)cc1	.	.	.	12.2%	2.7%	.
O=C(N/N=C\C=C\c1ccc2c(c1)OCO2)C1COc2cc3ccccc3cc2O1 (stereo not given)	-0.4	-29.4	?	?	8.7%[38.3 µM]	-3.5%
O=[N+]([O-])c1cc(S(=O)(=O)Nc2ccccc2)ccc1N1CCN(c2ccccc2)CC1	13.3	-6.2	-19.0%	-2.0%	4.8%	-2.4%
CCOC(=O)N1CCC(N(CCN(C)C)C(=S)Nc2ccc(Oc3ccccc3)cc2)CC1	.	.	.	?	9.1%	.
CCN(CC)S(=O)(=O)c1ccc(N2CCOCC2)c(NC(=O)CCC2CCCCC2)c1	4.7	-13.1	?	1.58µM*	1.7%	-1.0%
CCN(CC)S(=O)(=O)c1ccc(NC(=O)c2ccc(Sc3nncn3C)c([N+](=O)[O-])c2)cc1	1.6	-5.8	-8.1%	?	5.0%	6.3%
CCOC(=O)C(=O)N=Nc1c(O)n(C)c2ccccc12	.	.	.	14.1µM*	3.3%	.
CCCC(=O)Nc1ccc(Cl)c(NC(=O)c2cccc(OC)c2)c1	.	.	.	2.82µM*	9.4%	.
O=C(Nc1nc2c(F)cc(F)cc2s1)c1ccccn1	.	.	.	10µM*	-12.4%	.
COCCCN(C(=S)NC(=O)C(C)(C)C)c1c(N)n(Cc2ccccc2)c(=O)[nH]c1=O	.	.	.	28.2µM*	.	.
Cc1[nH]c2ccccc2c1C(=O)CSC(=S)N1CCCCC1	.	1.6	25.1µM*	?	7.3%	-4.2%
COc1ccc(C(=O)CCC(=O)Nc2cccnc2)cc1	.	.	.	-5.8%	-4.5%	.
O=C(CSc1nnc(SCc2ccccc2)s1)N/N=C/C=C/c1ccccc1[N+](=O)[O-]	.	?	-24.4%	-15.2%	6.1%	0.0%
CC(CCN(C)C)OC(=O)c1ccc(C(C)c2ccccc2)o1 (stereo not given)	11.2	-106.9*	-5.8%	39.8µM*	22.7%[38.3 µM]	3.3%
CCn1c(=O)c2c(n3c(=S)[nH]nc13)-c1ccccc1CC21CCCCC1	.	.	.	22.4µM*	0.9%	.
O=C1Nc2ccccc2N=C(c2ccccc2)C1Br (stereo not given)	.	.	.	15.8µM*	4.2%	.
Cc1cc(O)ccc1N/C=C1\CCCC1=O	.	-2.8	?	12.6µM*	15.8%	-9.3%
COc1ccc(O)c(C(=O)CC(=O)c2ccc(F)cc2)c1	2.5	-2.2	-29.3%	1.4%	23.2%[38.3 µM]	?
Cc1ccc(/C=C/C(=O)NCc2ccc(S(N)(=O)=O)cc2)o1	.	.	.	1.78µM*	5.5%	.
CCN(CC)c1nc(C)nc2c1sc(=S)n2C	.	.	.	-4.3%	?	.
COC(=O)N1CCC[C@@]2(CCN(c3ccccc3)C2)C1	.	.	-14.3%	0.2%	19.6%	-2.1%
Cc1ccc(C(=O)CSC2=C(C#N)C(c3ccco3)CC(=O)N2)c(C)c1 (stereo not given)	-2.9	18.3	?	?	-1.8%[38.3 µM]	-15.7%
CC(C)N1C(=O)C(Cc2nc3ccccc3c(=O)n2-c2ccccc2)c2ccccc21 (stereo not given)	10.1	10.6	-15.4%	?	11.2%[38.3 µM]	-6.4%
NC(Cn1ccc(=O)c(O)c1)C(=O)O (stereo not given)	.	.	-6.1%	8.4%	2.8%	-3.3%
O=C(CN1CCOCC1)Nc1ccc(C2CCCCC2)cc1	-4.4	7.2	15.8µM*	25.1µM*	0.0%[38.3 µM]	-3.8%
SMILES	IMPase inh	PNC assembly inh	HPGD block	ALDH1A1 block	IMPase Li cell	ALOX12 inhib
CCOc1cccc(C(=O)NC(=S)Nc2cccc(C)c2)c1	.	-29.9	-8.7%	8.91µM*	5.3%	?
COC(=O)c1ccc(-c2nc3cc(Cl)c(N)cc3s2)cc1	-7.3	?	-20.2%	10.3%	-19.1%	5.6%
COc1cc(C(=O)N2CCC(NC(=O)C(Cc3ccc(C)cc3)NC(C)=O)CC2)cc(OC)c1OC (stereo not given)	20.1	?	-4.8%	5.7%	3.2%	0.1%
Cc1ccc(/C=N\NC(=O)Cc2cccn2C)o1	.	.	.	?	10.2%	.
CCCN1C(=O)SC(CC(=O)Nc2ccccc2)C1=O (stereo not given)	0.3	37.7	-3.1%	20µM*	-10.9%[38.3 µM]	-4.4%
COC(=O)[C@@]1(Cc2ccc(F)cc2)[C@H]2c3cc(C(=O)N(C)C)n(Cc4ccc(C(F)(F)F)nc4)c3C[C@H]2CN1C(=O)c1ccccc1	.	.	-14.3%	-1.2%	7.3%	-4.2%
C[C@@H]1C(=O)OC2C[C@@]34[C@H]5C[C@@H](C(C)(C)C)[C@@]36C(O)C(=O)O[C@H]6O[C@@]4(C(=O)O5)[C@]21O (stereo not given in full)	.	.	3.8%	-0.2%	5.3%	-1.9%[0.00818 µM]
COc1ccc(-n2c(=O)cnc3cnc(Nc4ccccc4)nc32)cc1	.	.	-4.0%	?	-9.0%	-0.2%
Cc1[nH]c2ccccc2c1C(=O)COC(=O)c1ccc([N+](=O)[O-])s1	.	.	.	11.2µM*	9.5%	.
CC(c1ccccc1)N1C(=O)c2ccc(C(=O)NCc3ccco3)cc2C1=O (stereo not given)	3.7	17.8	-3.7%	?	8.4%	0.6%
Cc1cc(C(F)(F)F)c2c(n1)sc1c(O)cc(=O)[nH]c12	-8.8	-11.1	-5.3%	-0.7%	-17.7%[38.3 µM]	-7.2%
COc1cc(C)c(CNc2ccc(OC)c(OC)c2)cc1C	7.6	0.3	-17.1%	25.1µM*	-6.2%[38.3 µM]	-10.1%
